From article PMC5540273 (PLoS ONE, 2017)

Columns and labels:
Details in all cases: concentration: 1 μM, replicates: in singlicate; n = 1
ACVR1 = system: ACVR1
ACVR2A = system: ACVR2A
ACVR2B = system: ACVR2B
ACVRL1 = system: ACVRL1
ADCK3 = system: T1, ADCK3
T1 construct: gene CABC1

ADCK4 = system: ADCK4
AKT1 = system: AKT1
AKT2 = system: AKT2
AKT3 = system: AKT3
ALK = system: ALK
AMPK-alpha1 = system: T2, AMPK-alpha1
T2 construct: gene PRKAA1

AMPK-alpha2 = system: T3, AMPK-alpha2
T3 construct: gene PRKAA2

ANKK1 = system: ANKK1
ARK5 = system: T4, ARK5
T4 construct: gene NUAK1

ASK1 = system: T5, ASK1
T5 construct: gene MAP3K5

ASK2 = system: T6, ASK2
T6 construct: gene MAP3K6

AURKA = system: AURKA
AURKB = system: AURKB
AURKC = system: AURKC
AXL = system: AXL
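Note: KINOMEscan kinase panel screen.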

SMILES	%Inh (ACVR1)	%Inh (ACVR2A)	%Inh (ACVR2B)	%Inh (ACVRL1)	%Inh (ADCK3)	%Inh (ADCK4)	%Inh (AKT1)	%Inh (AKT2)	%Inh (AKT3)	%Inh (ALK)	%Inh (AMPK-alpha1)	%Inh (AMPK-alpha2)	%Inh (ANKK1)	%Inh (ARK5)	%Inh (ASK1)	%Inh (ASK2)	%Inh (AURKA)	%Inh (AURKB)	%Inh (AURKC)	%Inh (AXL)
COc1ccc2cc(-c3nc(-c4ccccc4C(C)C)[nH]c3-c3ccncc3)ccc2c1 [SB-660566]	17%	0%	0%	34%	5%	17%	0%	41%	0%	38%	17%	0%	6%	18%	16%	3%	5%	30%	0%	36%
Cc1ccc(NC(=O)Nc2ccccc2)cc1-c1ccc(C(=O)Nc2ccncc2)cc1 [GSK1398471]	0%	0%	0%	0%	19%	14%	1%	4%	0%	21%	15%	11%	0%	13%	10%	4%	15%	0%	0%	11%
CNCc1ccc2nc(NC(=O)c3ccc(C(C)(C)C)cc3)cn2c1	2%	0%	0%	7%	0%	13%	5%	8%	17%	16%	0%	13%	40%	0%	21%	0%	8%	22%	25%	15%
CNc1cc(-c2ccc3c(N)n[nH]c3c2)nc(N)n1 [GSK2224810]	29%	43%	56%	0%	13%	13%	0%	0%	0%	5%	0%	0%	10%	0%	0%	0%	4%	0%	10%	0%
CCCCc1nn2ncccc2c1-c1ccnc(NC2CC2)n1 [GW684374]	2%	0%	0%	0%	61%	38%	0%	0%	0%	17%	0%	0%	8%	12%	0%	0%	30%	12%	38%	0%
COc1ccc(CSc2nnc(-c3ccc4ncsc4c3)o2)cc1C(F)(F)F	0%	0%	0%	2%	0%	0%	8%	4%	0%	0%	0%	13%	0%	10%	0%	4%	0%	13%	0%	0%
Cc1ccc(NC(=O)c2ccc(Cl)cc2)cc1-c1ccc(C(=O)Nc2ccncc2)cc1 [GSK1398467]	7%	0%	10%	0%	15%	0%	0%	19%	0%	18%	0%	21%	0%	6%	0%	21%	0%	1%	17%	0%
Cc1c(Cn2c(C)c(C)n3c(=O)cc(N4CCOCC4)nc23)cccc1C(F)(F)F [GSK2328680]	0%	0%	0%	0%	2%	14%	0%	0%	0%	3%	0%	2%	0%	0%	2%	0%	0%	0%	0%	0%
COc1ccc(CSc2nnc(-c3ccc4c(c3)CCO4)o2)cc1	0%	0%	0%	0%	0%	0%	0%	0%	0%	0%	0%	0%	0%	33%	0%	0%	0%	0%	0%	0%
COC(=O)C(Cc1ccccc1)NC(=O)NC1CCN(c2ccnc(Nc3ccc(F)cc3)n2)C1 (centres unmarked) [GSK1379714]	6%	0%	6%	0%	21%	36%	0%	0%	0%	0%	7%	0%	0%	0%	5%	0%	43%	11%	35%	3%
